Source: PubChem BioAssay AID1903 (Southern Research Specialized Biocontainment Screening …, 2009)
About 1,200 (0.39%) of roughly 310,000 compounds were called active. No rule for the calls is given here. Only a sample is shown. Potency and affinity values are given separately.

What follows are compounds tested against Large T antigen (Simian virus 40) (UniProt P03070) (assay: SV40 large T antigen inhibitors, biochemical (AID 1903)). Settings: SV40 large T antigen ATPase/helicase inhibition assay; at 20 µM; hits give high values.
Chain of Large T antigen (Simian virus 40) (P03070 whole entry, looked up): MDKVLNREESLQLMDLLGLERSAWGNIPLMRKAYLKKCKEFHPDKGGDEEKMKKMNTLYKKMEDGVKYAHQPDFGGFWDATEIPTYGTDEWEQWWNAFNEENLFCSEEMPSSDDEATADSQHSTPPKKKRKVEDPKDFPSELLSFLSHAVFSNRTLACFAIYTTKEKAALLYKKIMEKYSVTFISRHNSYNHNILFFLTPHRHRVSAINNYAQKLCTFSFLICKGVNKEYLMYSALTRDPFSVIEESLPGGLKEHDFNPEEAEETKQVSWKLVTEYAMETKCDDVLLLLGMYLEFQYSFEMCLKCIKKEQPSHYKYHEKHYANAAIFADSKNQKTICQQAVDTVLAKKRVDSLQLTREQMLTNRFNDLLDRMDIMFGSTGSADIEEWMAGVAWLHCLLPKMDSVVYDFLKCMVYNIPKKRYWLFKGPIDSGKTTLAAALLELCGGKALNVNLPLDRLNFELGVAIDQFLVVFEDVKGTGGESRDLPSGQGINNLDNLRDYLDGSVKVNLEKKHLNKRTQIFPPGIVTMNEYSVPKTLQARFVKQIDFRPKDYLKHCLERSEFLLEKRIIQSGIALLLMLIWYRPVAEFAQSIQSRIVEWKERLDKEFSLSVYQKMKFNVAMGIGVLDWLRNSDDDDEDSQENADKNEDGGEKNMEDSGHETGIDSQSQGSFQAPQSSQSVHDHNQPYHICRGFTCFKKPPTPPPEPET

inhibition, inactive:
Cc1ccc(C(=O)COC(=O)CNC(=O)CNC(=O)c2ccc(C)cc2)cc1 10.1%
COc1cc(NC(=O)c2cc([N+](=O)[O-])ccc2NC(=O)CN2CCN(c3ccccn3)CC2)cc(OC)c1 2.42%
Cc1ccc(NC(=O)NCCN2CCCCC2)cc1 12.7%
Cc1cc(C)c(S(=O)(=O)NCCn2c(C)cc3ccccc32)c(C)c1 3.6%
NS(=O)(=O)c1ccc(-c2ccc(/C=C3\NC(=S)NC3=O)o2)cc1 34.2%
NS(=O)(=O)c1ccc(-c2ccc(/C=C3\C(=O)Nc4ccccc43)o2)cc1 3.06%
COc1ccccc1/C=C/C(=O)N1CCCC1 16.6%
Cn1cc([N+](=O)[O-])c(C(=O)NC2CCCCCCC2)n1 11.7%
CCOc1cc(N2CCOCC2)c(OCC)cc1NC(=O)C(C)C 5.9%
O=S(=O)(Nc1ccc(N2CCOCC2)cc1)c1ccc(Cl)s1 36.6%
CCOc1cc(N2CCOCC2)c(OCC)cc1NC(C)C(=O)N1CCN(CC)CC1 (configuration not stated) 4.25%
CCOc1cc(N2CCOCC2)c(OCC)cc1NS(=O)(=O)c1cc(NC(C)=O)ccc1OC 9.72%
COc1ccccc1CNC(=O)C(CC(C)C)NC(=O)C1CCC(C)CC1 (configuration not stated) 12.9%
COc1ccc(/C=N/NC(=O)Cc2csc(Nc3cccc(C(F)(F)F)c3)n2)c(OC)c1 4.64%
CCOC(=O)C1Nc2c(F)cc(C)cc2C2C=CCC12 (configuration not stated) 26%
O=C(O)C1Nc2c(C(=O)N3CCOCC3)cccc2C2C=CCC12 (configuration not stated) 34.2%
O=C(O)C1Nc2c(C(F)(F)F)ccc(Cl)c2C2C=CCC12 (configuration not stated) 17.1%
CCOC(=O)C1Nc2ccc(Br)cc2C2C=CCC12 (configuration not stated) 7%
CCNc1ccc(C(=O)OCC)cc1NC(=O)c1cccc(S(=O)(=O)N(C)c2ccccc2)c1 -1.52%
CC1CN(CCOCCSc2ccccc2)CC(C)O1 (configuration not stated) -2.63%
COC(=O)CNc1cc(S(=O)(=O)N2CCCCC2)ccc1Oc1cccc(C)c1 5.08%
COc1ccc(Cn2c(-c3ccc(OC)cc3)nc3c(c(=O)c4ccccc4n3C)c2=O)cc1 4.69%
c1ccc2c(NCCCN3CCOCC3)c3ccccc3nc2c1 3.76%
Cc1csc2c(NCCCN3CCOCC3)ncnc12 5.93%
COc1ccc(/C=N/n2c(COc3ccccc3)n[nH]c2=S)cc1OC 32.6%
CCCc1nc2ccccc2c(=O)n1/N=C/c1ccccc1O -9.27%
O=c1c2ccccc2nc(COc2ccccc2)n1/N=C/c1ccc(O)cc1O 5.35%
O=C(O)COc1ccc(/C=N/n2c(COc3ccccc3)nc3ccccc3c2=O)cc1 1.95%
CCOc1cc(/C=N/n2c(COc3ccccc3)n[nH]c2=S)ccc1O 19.9%
CCCc1nc2ccccc2c(=O)n1/N=C/c1ccc(O)cc1 6.26%
O=C1COc2ccc(C(=O)COC(=O)c3cc(S(=O)(=O)NCc4ccccc4)ccc3O)cc2N1 13%
Cc1cc(Cl)ccc1NC(=O)CN1C(=O)NC2(CCCc3ccccc32)C1=O (configuration not stated) 25.2%
CCOC(=O)CN1C(=O)SC(CC(=O)Nc2nccs2)C1=O (configuration not stated) 2.87%
O=C(COC(=O)Cc1ccccc1F)NNC(=O)c1ccc([N+](=O)[O-])cc1 22.7%
FC(F)Oc1ccc(-n2cc(-c3ccccc3)[n+]3c2CCCCC3)cc1 10.7%
COc1ccccc1NC(=S)N1CCN(c2cccc(C)c2C)CC1 -4.85%
COc1ccccc1NS(=O)(=O)c1ccc(O)cc1 7.04%
O=C(O)CN1C(=O)S/C(=C\c2cccnc2)C1=O 16.2%
O=C(CCc1nnc(-c2ccsc2)o1)NCc1ccccc1OC(F)(F)F 3.5%
CN(C)S(=O)(=O)c1ccc(NC(=O)c2ccccn2)cc1 -5.42%
O=C(NCc1ccco1)C1CC(=O)N(c2ccc(F)cc2)C1 (configuration not stated) 9.04%
O=C(NCc1ccco1)C1CC(=O)N(c2ccc(Cl)cc2)C1 (configuration not stated) -4.21%
[O-][n+]1ccccc1/C=C/c1ccccc1 7.12%
[O-][n+]1ccccc1SCc1ccccc1 10.4%
COc1ccc(NC(=O)C2CCN(S(=O)(=O)c3cccc4nonc34)CC2)c(OC)c1 10.9%
CC1CCN(CCCCOc2ccc([N+](=O)[O-])cc2)CC1 20.7%
O=C(CN1CCCN(Cc2ccc(F)cc2)S1(=O)=O)NC1CCCC1 1.85%
O=C(Nc1ccc(Cl)cc1)NC1CCCCC1 0.423%
Cc1ccc(NC(=O)NC2CCCCCCC2)cc1 3.82%
O=C(c1ccc2c(c1)OCO2)N1CCC2(CC1)Oc1ccc(Cl)cc1C(=O)C21CC(c2cccnc2)=NO1 (configuration not stated) 6.56%
O=C(CCn1c(=O)oc2ccccc21)Nc1cccc(Cl)c1 6.5%
O=C(CCn1c(=O)oc2cc(Cl)ccc21)Nc1ccc(N2CCOCC2)cc1 12.7%
CCCCN(C(=O)c1ccc(S(=O)(=O)N2CCCC2)cc1)C1CCS(=O)(=O)C1 (configuration not stated) 2.38%
O=C(COc1ccc(Br)cc1)NNC(=S)NCc1ccccc1 15%
O=S1c2ccccc2Nc2ccccc21 8.27%
COC(=O)/C(C#N)=C1/C=Cc2ccccc2N1 9.95%
OC[C@H]1OC(O)[C@@H](O)[C@@H](O)[C@@H]1O (some centres not stated) 12.2%
O=C(CSc1ccccc1C(=O)O)NC12CC3CC(CC(C3)C1)C2 7.17%
O=C(Cn1nc(C(=O)O)c2ccccc2c1=O)NC12CC3CC(CC(C3)C1)C2 3.68%
N#Cc1ccsc1NC(=O)CN1CCN(S(=O)(=O)c2ccc3ccccc3c2)CC1 -5.22%
O=C(CCc1c[nH]c2ccccc12)NC(Cc1c[nH]c2ccccc12)C(=O)O (configuration not stated) 11.4%
CNC(=O)c1ccccc1Sc1ccccc1CO 10.3%
NNC(=O)c1ccccc1CO 3.38%
O=[N+]([O-])c1cccc(/C=N/N2CCN(c3ccccn3)CC2)c1 15.9%
COc1ccccc1CNC(=O)c1ccccc1C(=O)NC(CC(C)C)C(=O)NCc1ccccc1OC (configuration not stated) 14%
COc1ccc2[nH]c3c(=O)n(CCCCC(=O)NCCC(C)C)c(=S)[nH]c3c2c1 9.9%
CCCNC(=O)CCCCn1c(=S)[nH]c2c([nH]c3ccc(OC)cc32)c1=O 10.7%
CCCCNC(=O)CCCCn1c(=S)[nH]c2c([nH]c3ccc(OC)cc32)c1=O 9.54%
COc1ccc2[nH]c3c(=O)n(CCCCCC(=O)NCCC(C)C)c(=S)[nH]c3c2c1 5.88%
CCc1nc2oc3ccccc3c(=O)c2c(=O)n1Cc1ccccc1 2.01%
Cn1ccnc1SCC(=O)c1cccc(Br)c1 23.2%
Cc1cc(C)c(NC(=O)COC(=O)CSc2ccc(Br)cc2C)c(C)c1 -2.91%
O=C(O)c1ccc(O)c(O)c1 8.73%
CC(=O)c1ccc(O)c(CO)c1 8.31%
O=C(CSc1nnc(Cn2c(=O)sc3ccccc32)n1-c1ccccc1)N1CCCCCC1 2.86%
COCCCNCCOCCOc1ccc(C)cc1[N+](=O)[O-] 0.35%
Cc1cccc(NC(=S)NNc2cccc(Cl)c2)c1 23.5%
CCOc1ccc(S(=O)(=O)N(CC)CC)cc1N -1.97%
CCOc1ccc(C(=O)c2ccc(OCC)c(N)c2)cc1N 3.54%
O=C(CN1CCN(C2CCCCC2)CC1)Nc1ccc(Br)cc1 3.84%
Cc1ccc(NC(=O)CN2CCC(C(=O)c3ccc(F)cc3)CC2)cc1 11.8%
CN(C)c1ccc(NC(=O)CN2CCC(NC(=O)C3CCCCC3)CC2)cc1 28.2%
COc1ccc(C(=O)C2CCN(CC(=O)Nc3ccc(C)cc3)CC2)cc1 -0.7%
O=C(CN1CCC(C(=O)c2ccc(F)cc2)CC1)Nc1ccc(F)cc1 3.44%
CC(=O)c1ccc(NC(=O)CN2CCC(C(=O)c3ccc(F)cc3)CC2)cc1 25.6%
COc1cccc(-c2ccc(NC(=O)C3CCCN(Cc4cnc(C)n4C)C3)cc2)c1 (configuration not stated) 12.9%
Nc1nc(-c2ccccc2)c(-c2ccc([N+](=O)[O-])cc2)s1 2.8%
Nc1nc(-c2ccccc2)c(-c2ccccc2)s1 22%
O=C(Nc1cccc(S(=O)(=O)N2CCCC2)c1)c1cccnc1 8.88%
CCn1c(C)nc2cc(C(=O)NNC(=S)NC(=O)c3ccccc3)ccc21 22.4%
COc1ccc(C(=O)Nc2ccc(NC(=O)C3CC3)cn2)cc1 10.7%
N#C/C(=C/c1ccc(Sc2nc3ccccc3[nH]2)o1)c1cccc(F)c1 0.21%
C=CCN1C(=O)S/C(=C/c2ccc(Sc3nc4ccccc4[nH]3)o2)C1=O 6.66%
N#C/C(=C\c1ccc(Sc2nc3ccccc3[nH]2)o1)c1ccccc1 13%
CCN1C(=O)S/C(=C/c2ccc(Sc3nc4ccccc4[nH]3)o2)C1=O 10.6%
N#C/C(=C/c1ccc(Sc2nc3ccccc3[nH]2)o1)c1cccc(Br)c1 -8.47%
CC(C)N1C(=O)S/C(=C/c2ccc(Sc3nc4ccccc4[nH]3)o2)C1=O 7.29%
